Records with an inconclusive call do not appear. A call without a number means that no potency is given here. Active and inactive are the calls of the source. Unless noted, the call rests on the fitted dose curve; in most records, active means well fitted curve in the direction sought with a large enough effect; inconclusive means small, poorly fitted or top-dose-only effect, or another doubt; inactive means no such curve, though single readings can be large; an effect the other way counts as inactive or inconclusive. Peptide text beside a SMILES is read from it.
Columns and labels:
[1] = target: Cytochrome P450 3A4 (Homo sapiens) (UniProt P08684); test: qHTS Assay for Inhibitors and Substrates of Cytochrome P450 3A4 (AID 884); further: nearly all actives have a fitted effect of over 50% in size
Cytochrome P450 3A4 (Homo sapiens), sequence (P08684 whole entry, looked up): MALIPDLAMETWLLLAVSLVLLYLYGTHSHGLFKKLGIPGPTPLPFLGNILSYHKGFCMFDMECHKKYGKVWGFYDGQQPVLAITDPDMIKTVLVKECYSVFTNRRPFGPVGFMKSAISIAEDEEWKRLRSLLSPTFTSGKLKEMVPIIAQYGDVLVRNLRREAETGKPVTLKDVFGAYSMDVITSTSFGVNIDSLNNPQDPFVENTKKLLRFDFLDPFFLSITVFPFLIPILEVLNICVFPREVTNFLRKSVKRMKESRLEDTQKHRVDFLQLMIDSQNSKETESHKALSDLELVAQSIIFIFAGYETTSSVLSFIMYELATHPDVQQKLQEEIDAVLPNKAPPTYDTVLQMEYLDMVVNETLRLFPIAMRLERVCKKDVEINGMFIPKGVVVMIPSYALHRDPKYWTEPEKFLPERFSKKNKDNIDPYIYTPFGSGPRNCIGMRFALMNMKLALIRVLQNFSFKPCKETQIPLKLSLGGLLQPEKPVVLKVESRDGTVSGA
Procedure, shortened: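 20 nM human CYP3A4 with 25 uM Luciferin-PPXE (at KM) in 200 mM KPO4, preincubated 10 min with compound; NADPH regeneration started a 60 min RT reaction. Luciferin detected by luminescence, normalized to 57 uM ketoconazole as full inhibition.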

[2] = Confirmation and Secondary Assay for Modulators of Hemoglobin Beta Chain Splicing at IVS2 654 locus (AID 910);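 further: HeLa cells stably carrying EGFP split by mutant beta-globin IVS2-654 intron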
Procedure, shortened: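 HeLa cells stably expressing EGFP interrupted by β-globin IVS2-654 intron, seeded overnight in Opti-MEM/2% FCS, then treated 2 days at 37 °C. Restored splicing read as total peak GFP intensity per well by laser scanning cytometry (488 nm excitation, 500–520 nm emission); 500 nM antisense PNA as control.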

[3] = Confirmation and Secondary Assay for Modulators of Hemoglobin Beta Chain Splicing at IVS2 705 locus (AID 930);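 further: HeLa cells stably expressing the EGFP-705 splicing reporter; GFP fluorescence per well restored by corrected splicing of the IVS2-705 intron in EGFP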
Procedure, shortened: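 First, HeLa EGFP-705 cells are seeded at 500/well in Optimem with 2% FCS and left overnight. Next, compound or DMSO is added for 2 days. Finally wells are laser-scanned and total peak GFP intensity scored.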

[4] = qHTS Assay for Lipid Storage Modulators (AID 1519; calls by dose curve); conditions: Drosophila S3 cells, BODIPY lipid droplet/cell ratio, laser cytometry, cells loaded with oleic acid; for activity change, negative = inhibition: at 57.5 µM (top of the series)
Procedure, shortened: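 Cells seeded at 5,000 per well were treated with compounds over a concentration series and loaded with oleic acid (400 uM, as added). Lipid droplet fluorescence (488 nm excitation, 500-530 nm channel) was read by laser-scanning cytometry and normalized to 20 uM Triacsin C.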

[5] = target: Ubiquitin carboxyl-terminal hydrolase 1 (Homo sapiens) (UniProt O94782); test: Inhibitors of USP1/UAF1: Pilot qHTS (AID 504865); further: nearly all actives have a fitted effect of over 35% in size; further: potency means the concentration at half of the fitted maximal effect;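 on activity change, negative = inhibition: rhodamine fluorescence freed from ubiquitin-rhodamine substrate followed over time; top concentration of the series differs between compounds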
Ubiquitin carboxyl-terminal hydrolase 1 (Homo sapiens), sequence (O94782 whole entry, looked up): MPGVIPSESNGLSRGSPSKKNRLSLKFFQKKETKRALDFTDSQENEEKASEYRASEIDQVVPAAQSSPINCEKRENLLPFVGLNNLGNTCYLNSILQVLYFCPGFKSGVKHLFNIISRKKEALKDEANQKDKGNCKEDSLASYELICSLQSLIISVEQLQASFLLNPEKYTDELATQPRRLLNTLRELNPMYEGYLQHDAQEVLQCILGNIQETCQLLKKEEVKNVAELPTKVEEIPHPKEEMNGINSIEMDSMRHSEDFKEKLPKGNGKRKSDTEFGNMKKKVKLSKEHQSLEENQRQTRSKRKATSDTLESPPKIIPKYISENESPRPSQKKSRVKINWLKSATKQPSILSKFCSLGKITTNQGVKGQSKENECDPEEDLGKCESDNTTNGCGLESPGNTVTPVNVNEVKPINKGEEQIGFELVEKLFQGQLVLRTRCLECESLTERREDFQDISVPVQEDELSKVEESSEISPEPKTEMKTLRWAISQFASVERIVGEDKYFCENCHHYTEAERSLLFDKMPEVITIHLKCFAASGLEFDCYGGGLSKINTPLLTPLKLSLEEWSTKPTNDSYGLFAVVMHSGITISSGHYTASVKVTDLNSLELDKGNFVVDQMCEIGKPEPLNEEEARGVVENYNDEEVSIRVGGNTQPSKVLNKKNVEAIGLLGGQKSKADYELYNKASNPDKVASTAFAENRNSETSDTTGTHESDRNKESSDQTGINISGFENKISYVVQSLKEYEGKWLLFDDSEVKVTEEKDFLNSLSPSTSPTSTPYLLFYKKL
Procedure, shortened: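 In 50mM HEPES pH 7.8 containing 0.5mM EDTA, 1mM TCEP, 0.1 mg/ml BSA and 0.01% Tween-20, 1nM USP1/UAF1 is exposed to compound for 15 min, then Ub-Rho (150nM final) is added and fluorescence is read over time.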

[6] = target: Cytochrome P450 3A4 (Homo sapiens) (UniProt P08684); test: qHTS Assay for Activators of Cytochrome P450 3A4 (AID 885); further: nearly all actives have a fitted effect of over 65% in size
Procedure, shortened: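 Steps: enzyme/substrate mix dispensed; compound added, 10 min RT; NADPH regeneration solution added, 60 min RT; luciferin detection buffer stops reaction; 20 min later luminescence measured.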

[7] = measured here: cell count channel max response
[8] = measured here: lipid channel max response

Structure (SMILES) | Potency [1] | Potency [2] | Potency [3] | activity change, negative = inhibition [4] | max response [4, 7] [%] | max response [4, 8] [%] | Potency [5] | Potency [6]
CCN1CCN(C(=O)NC(C(=O)NC2C(=O)N3C2SC(C)(C)C3C(=O)O)c2ccccc2)C(=O)C1=O (stereo unspecified) | inactive | inactive | inactive | 7.43% (inactive) | -3.83 | 0.752 | inactive | 
CCOC(=O)CCCCCCCCCCCCC1C=CCC1 (stereo unspecified) | inactive | inactive | inactive | 1.66% (inactive) | 9.42 | 10.7 | inactive | 
OCC(O)C(O)[C@H](O[C@H]1OC(CO)C(O)C(O)C1O)[C@H](O)CO (stereo partly specified) | inactive | inactive | inactive | 3.91% (inactive) | 11.8 | 16 | inactive | 
CCCCCC1C(=O)CCC1CC(=O)OC (stereo unspecified) | inactive | inactive | inactive | 7.58% (inactive) | 6.16 | 16 | inactive | 
COc1ccc(C2CC(=O)c3c(O)cc(O[C@H]4OC(COC5OC(C)C(O)C(O)[C@@H]5O)C(O)C(O)C4O)cc3O2)cc1O (stereo partly specified) | inactive | inactive | inactive | -1.5% (inactive) | 1.58 | -1.01 | inactive | 
COC(=O)/C(C)=C/CC12OC(C)(C)C3CC(C=C4C(=O)c5cc6c(c(CCC(C)(C)Cl)c5OC431)OC1(C)CCC(=C(C)C)C6C1)C2=O (stereo unspecified) | inactive | inactive | inactive | 14.1% (inactive) | 7.63 | 20.5 | inactive | 
CC(=O)Oc1c(C)cccc1C(=O)O | inactive | inactive | inactive | 5.46% (inactive) | 15.6 | 23.9 | inactive | 
CC(C)CC(NC(=O)CN)C(=O)NC(Cc1ccccc1)C(=O)O (stereo not drawn) (H-Gly-Leu-Phe-OH; configuration not given here) | inactive | inactive | inactive | 6.28% (inactive) | 3.97 | 11.6 | inactive | 
O=C(O)C1(O)CC(O)C(O)C(O)C1 (stereo unspecified) | inactive | inactive | inactive | 2.66% (inactive) | 9.62 | 14.4 | inactive | 
CC(C)CC(N)C(=O)NC(C)C(=O)O (stereo unspecified) | inactive | inactive | inactive | 3.3% (inactive) | 18.5 | 21.6 | inactive | 
CC(=O)OC1CCC2(O)CC1(C)CCC1C2CC1(C)C (stereo unspecified) | inactive | inactive | inactive | 0.291% (inactive) | 16.4 | 18.1 | inactive | 
COc1ccc2c(c1OC)OCC(c1ccc(OC)c(OC)c1OC)C2 (stereo unspecified) | inactive | inactive | inactive | 9.26% (inactive) | 12.7 | 23.2 | inactive | 
CC(=O)OC1CCC2(C)C3CC(=O)C4(C)C(CC5OC6(CCC(C)CO6)C(C)C54)C3CC[C@H]2C1 (stereo partly specified) | inactive | inactive | inactive | 5.04% (inactive) | 11.2 | 17.7 | inactive | 
COC1=CC(=O)C(C(=O)c2ccccc2)=CC1=O |  | inactive | inactive | 9.22% (inactive) | 13.1 | 25.8 | 25.1 µM (active) | inactive
COc1cc(O)c(C)c(O)c1 |  | inactive | inactive | 1.69% (inactive) | 3.91 | 5.62 | inactive | inactive
O=c1c(O)c(-c2ccccc2)oc2cccc(O)c12 |  | inactive | inactive | 9.45% (inactive) | 9.77 | 18.2 | inactive | inactive
C[C@@H]1CCC2[C@](C)(CO)C(O)CC[C@@]2(C)[C@@]12CC[C@](CO)(CCO)O2 (stereo partly specified) |  | inactive | inactive | 5.37% (inactive) | 11.4 | 17.7 | inactive | inactive
CCOC(=O)C(Cc1ccc(O)cc1)NC(C)=O (stereo unspecified) |  | inactive | inactive | 7.38% (inactive) | 6.37 | 13.9 | inactive | inactive
CC1(C)C(O)C=C[C@@]2(C)C1CC(=O)O[C@@]1(C)C3=CC(=O)OC(c4ccoc4)[C@]3(C)CCC21 (stereo partly specified) |  | inactive | inactive | 9.57% (inactive) | 1.87 | 14.6 | inactive | inactive
CC(=O)O[C@](C)(CCC=C(C)C)C1CC=C(C)CC1 (stereo partly specified) |  | inactive | inactive | 3.31% (inactive) | 17.9 | 22 | inactive | inactive
C=C1C(=O)OC2CC1C(OC(C)=O)CC(C)=CCCC(C)=CCC[C@@]2(C)O (stereo partly specified) |  | inactive | inactive | -0.0283% (inactive) | 10.1 | 14.3 | inactive | inactive
CC1(C)CCCC2(C)C3C(O)CC2(C)C(O)C31 (stereo unspecified) |  | inactive | inactive | 1.58% (inactive) | -2.66 | -0.711 | inactive | inactive
COC1C(O)C(O)C(O)C(O)C1O (stereo unspecified) | inactive | inactive | inactive | 5.15% (inactive) | 13.2 | 22.7 | inactive | 
